DT40 TDP1 CPT – DT40-hTDP1 cell growth loss with CPT; chicken DT40 Tdp1-/-;hTDP1 cells + 20 nM CPT, ATP luminescence, 48 h; Potency, µM (titrated, usually from 46.2 µM), for inactives: at the top dose activity change, negative = growth inhibition, hits mostly inhibitors; 420,000 tested, 12% active; AID 686979; further: potency means the concentration at half of the fitted maximal effect; nearly all actives have a fitted effect of over 55% in size
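Chicken DT40 Tdp1-/- cells complemented with human TDP1, 400 cells/well, exposed to compounds plus 20 nM camptothecin for at least 48 h at 37 C; viability read as ATP content by CellTiter-Glo luminescence.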
HT1080 IDH1KD tx – HT-1080 IDH1 knockdown cell toxicity (counter line) | HT-1080 IDH1 knockdown viability, ATP luminescence, 48 h | Potency, µM (top dose mostly 46.1 µM), for inactives: top-dose activity, negative = toxicity, usual class: cytotoxic | 360,000 tested, 2% active | AID 686971;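 further: potency means the concentration at half of the fitted maximal effect; 0% = DMSO wells and -100% = cell-free medium wells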
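Using the IDH1-knockdown HT-1080 line run in the same batch and compound series as the NT line, viability after 48 h at 37 °C was determined by CellTiter-Glo luminescence and expressed as % activity.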
DT40 TDP1 no CPT – qHTS for Inhibitors of human tyrosyl-DNA phosphodiesterase 1 (TDP1): qHTS in cells in absence of CPT. DT40 Tdp1-/- hTDP1 cells, no CPT, ATP luminescence, 48 h. Potency, µM (highest dose often 46.2 µM), inactives show at the highest dose activity change, negative = growth inhibition, actives largely listed as inhibitors. 420,000 tested, 15% active. AID 686978, 2013; further: potency means the concentration at half of the fitted maximal effect; nearly all actives have a fitted effect of over 55% in size
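Compound effects on proliferation are scored in DT40 Tdp1-/-;hTDP1 cells in the absence of CPT. ATP levels (CellTiter-Glo luminescence) are recorded after a ≥48 hr, 37 °C incubation.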
IL-1B inflam inh – inflammasome signaling inhibition, IL-1 beta readout; THP-1 LPS/ATP IL-1B secretion, AlphaLISA, 16 h; active compounds read low; 360,000 tested, 4.7% active; activity change, % at 57.5 µM; in the data active means activity change below about -50%; inconclusive means mostly about -30% to -49%
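Secreted IL-1B measured by AlphaLISA bead assay after 16 h compound exposure of THP-1 cells; compounds (final up to 57.5 uM) added 1 h before LPS (250 ng/mL) and ATP (1.25 mM) stimulation; lower signal means less secretion.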
HT1080NT lethal – kills 2HG-producing HT-1080-NT fibrosarcoma cells; Potency, µM (titrated, usually from 46.1 µM), inactives show at the top dose activity, negative = less viability, hits mostly cytotoxic; 360,000 tested, 1.6% active; HT-1080-NT fibrosarcoma viability, CellTiter-Glo ATP luminescence, 48 h;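 further: NT is the 2HG producing partner of a matched IDH1 knockdown line; potency means the concentration at half of the fitted maximal effect; 0% = DMSO-treated cells and -100% = media-only wells without cells; nearly all actives have a fitted effect of over 55% in size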
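Viability of the 2HG-overproducing fibrosarcoma line after 48 hours of compound exposure at 37 degrees C was determined by luminescence with CellTiter-Glo, and concentration-effect curves were then fitted and categorized.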
An asterisk follows results filed as active; ? = inconclusive; . = not tested or not shown; ! = a repeat was not active. Most compounds without a hit are left out; they make up all but 19% or so of the library. Unless noted, the call rests on the fitted dose curve; in most records, active means well fitted curve in the direction sought with a large enough effect; inconclusive means small, poorly fitted or top-dose-only effect, or another doubt; inactive means no such curve, though single readings can be large; an effect the other way counts as inactive or inconclusive. Unless noted, on the % scale 0 is the no-effect control and ±100 the full control effect.

SMILES	DT40 TDP1 CPT	HT1080 IDH1KD tx	DT40 TDP1 no CPT	IL-1B inflam inh	HT1080NT lethal
CCCCC1=CC2=CC(=O)C(C)(OC(=O)CC)C(=O)C2=CN1Cc1ccc(OC)cc1 (stereo not drawn)	26µM*	-1%	13µM*	40	-1%
Cc1ccc(CNC(=O)Cc2ccc(-c3ccccc3)cc2)cc1	1µM*	2.8µM*	0.58µM*	74	4µM*
COc1cc2nc(N3CCNCC3)nc(N)c2cc1OC	-88%	2%	-107%	22	0%
CCc1cc2cc(C)cc(C)c2nc1Cl	5%	19%	?	15	23%
CCn1c(SCC(=O)N2CCCc3ccccc32)nnc1-c1c[nH]c2ccccc12	?	-4%	?	-9	-6%
COc1ccc(-c2c[n+]3c(n2-c2c(C)n(C)n(-c4ccccc4)c2=O)CCCCC3)cc1	-14%	28%	?	15	7%
CCC(=O)N1CCC1(C)C(=O)Nc1ccc(OC)c(OC)c1 (stereo not drawn)	0%	0%	1%	-13	9%
CC1=CC(=O)C(C(C)C)=C/C1=N\OC(=O)c1cccc2nc(C)oc12	?	5%	21µM*	1	7%
CC(=O)Oc1c(C)cc(Cl)cc1C(=O)Nc1ccc([N+](=O)[O-])cc1Cl	0.52µM*	1.2µM*	0.46µM*	-67*	?
Cc1cc(NC(=O)CCC(=O)N(c2ccccc2)C2(C(=O)NC3CCCCC3)CCCC2)no1	-22%	-6%	-29%	-61*	-6%
CC(=O)OCC1(C)CN(c2ccccc2)N(C(=O)c2ccc(F)cc2)C1=O (stereo not drawn)	?	-30%	?	-9	?
COc1ccc2nc(C)cc(NCCN3CCOCC3)c2c1	-3%	-1%	-20%	?	3%
CCCCNC(=O)CNC(=O)c1nn(-c2ccc(OC)c(OC)c2)c(=O)c2ccccc12	-24%	7%	?	2	3%
Fc1ccc(/C=N/Nc2cc(N3CCOCC3)ncn2)cc1	-25%	-9%	-10%	-27	-14%
Cc1c(C(=O)Nc2ccc(S(=O)(=O)N(C)C3CCN(C)CC3)cc2)oc2c(Cl)cccc12	?	?	?	-96*	?
Cc1ccc(NC(=S)Nc2ccc(F)cc2)c(C)c1	-11%	6%	-24%	-59*	6%
COc1ccc(C(=O)NCC(c2ccco2)N2CCc3ccccc32)c(OC)c1 (stereo not drawn)	?	-16%	7.3µM*	-12	0%
CCS(=O)(=O)c1nc(S(=O)(=O)c2ccc(C)cc2)c(N2CCC(C)CC2)s1	?	1%	?	9	4%
COc1ccccc1C(CNC(=O)C1CC(=O)N(Cc2ccccc2)C1)N1CCCC1 (stereo not drawn)	-2%	-2%	4.6µM*	-8	-1%
CCCc1ccc(C2Sc3ccccc3NC3=C2C(=O)c2ccccc23)cc1 (stereo not drawn)	?	.	15µM*	.	.
COc1ccccc1NS(=O)(=O)c1cc(NC(=O)CCC(=O)c2cccs2)ccc1Cl	?	-19%	?	-2	-12%
Cc1ccc(NC(=O)CN(C)C(=O)c2ccc3[nH]c4c(c3c2)CC(C)CC4)cc1 (stereo not drawn)	?	-17%	-37%	-51*	-17%
CCN1C(=NCCN2CCOCC2)N[C@@H](c2ccccc2)C(C(=O)OC)=C1C	-8%	1%	-9%	-4	1%
CCC(C)COC(=O)C(C#N)c1nc2ccccc2nc1N1CCCCC1 (stereo not drawn)	?	0%	16µM*	-28	5%
COc1cccc(O)c1O	3.7µM*	.	4.6µM*	.	.
COc1cc(/C=C2\SC(N)=NC2=O)ccc1OCC(=O)Nc1ccccc1C	?	?	9.2µM*	9	?
